Values joined by “and” are separate entries in the source; they are usually repeats but may differ in a detail not shown here. Identical values can stand only once. The panel holds about 83,000 compounds, 20% with a hit somewhere; the sample as a whole holds those more often.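 Method: cells in 96-well plates; compound added at one concentration; 48 h incubation; percent growth measured; values under 10 scored active.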 Values without a mark were called inactive. Active and inactive are the calls of the source.
system: MDA-MB-468 breast; experiment: NCI-60 one-dose screen, 48 h (100 = growth as untreated, 0 = no growth, -100 = all killed); settings: 10 µM unless noted

`CCN(CC)c1ccc(-c2cc(-c3cc(OC)c(OC)c(OC)c3)nc(N3CCC(O)CC3)c2C#N)cc1` was tested, and the growth was -48.2% (active).
`COc1ccc2c(c1)c(CC(=O)[Se]CC#N)c(C)n2C(=O)c1ccc(Cl)cc1` was tested, and the growth was -43.2% (active).
`c1csc(-c2[nH]nc3c2CCc2ccccc2-3)c1` was tested, and the growth was -18.7% (active).
In the case of `N#CC1CCc2c(c(-c3cn[nH]c3C(F)(F)F)nc3c(F)cc4[nH]ncc4c23)C1` (stereo not given), the growth is reported as -6.53% (active).
`COc1ccc2oc(=O)cc(C3c4ccc([nH]4)C(c4cc(=O)oc5ccc(OC)cc45)c4ccc([nH]4)C(c4cc(=O)oc5ccc(OC)cc45)c4ccc([nH]4)C(c4cc(=O)oc5ccc(OC)cc45)c4ccc3[nH]4)c2c1` (stereo not given) was tested, and the growth was -38.6% (active).
`O=c1c2cc(C(F)(F)F)ccc2sc2c(NCCCNCCO)nc3ccccc3c12` was tested, and the growth was -74.3% (active).
For `CS(=O)CCCCCN=C=S` (stereo not given), the growth was -11.3% (active).
`Cn1ccc2c(c1=O)C(=O)c1nccc3c1c-2nc1ccccc13` was tested, and the growth was -84.6% (active).
With `C=CC(=O)N1CCC(Oc2cc3c(Nc4ccc(Cl)c(Cl)c4F)ncnc3cc2OC)CC1` the growth was -62.5% (active).
With `O=Nc1c(O)ccc2ccccc12` the growth was 78.9% and 81.4%.

Going from `COC(=O)Nc1ccc(-c2nc(-c3cccc(O)c3)c(-c3ccnc(Br)c3)[nH]2)cc1` to `O=C(Nc1ccc(OCc2nnc(-c3ccc(Cl)cc3)o2)c(F)c1)Nc1ccc(Cl)c(Cl)c1`, the growth rises from 25.6% to 43.2%.

Compared with `O=C(/C=C/c1cc2ccccc2[nH]c1=O)c1ccc2c(c1)OCO2`, `CC1(C)C=Cc2cc(/C(N)=N/C(N)=N/c3nc4ccccc4s3)ccc2O1` is lower in growth: 114% for the first, 74.1% for the second.

Going from `COc1cc(C2CC(c3ccc(C)cc3)=NN2C(C)=O)ccc1Oc1ccnc2cc(Cl)ccc12` (stereo not given) to `Cc1cc(O)c(C2=NN(c3ccc(S(N)(=O)=O)cc3)C(c3ccccc3Cl)C2)cc1Cl` (stereo not given), the growth falls from 78.6% to 28.9%.

Compared with `CCOC(=O)C1=C(C)N=C2SC=C(c3ccccc3)N2[C@H]1c1cn[nH]c1-c1ccc(Cl)cc1`, `NS(=O)(=O)c1ccc(Nc2cc(-c3ccccc3)nc(SCC(=O)c3ccccc3)n2)cc1` is higher in growth: 22.4% for the first, 99.3% for the second.

Compared with `COC(=O)CSc1ccc(Cl)cc1`, `CCSC(SCC)c1ccc(Cl)cc1` is lower in growth: 126% for the first, 118% for the second.

Compared with `COC(=O)[C@H](C)NC(=O)[C@@H]1CCCN1C(=O)CNC(=O)[C@H](C)N`, `CCCCCCCCCCCCCCCC(=O)OC1[C@@H](OC(=O)CCCCCCCCCCCCCCC)[C@@H](C(=O)N[C@@H](CCCCN)C(=O)OC)O[C@H]1n1cnc2c(=O)[nH]c(NC(=O)C(C)C)nc21` (stereo not given in full) is lower in growth: 98.7% for the first, 83.1% for the second.

Compared with `COc1cc(-c2c3c(c(Br)n2Cc2ccccc2)-c2nc(N)sc2CC3)cc(OC)c1OC`, `COC(=O)c1cc2c(n1Cc1ccccc1)-c1oncc1CCC2` is lower in growth: 73.4% for the first, 63.5% for the second.

First: COc1ccc(C(=O)C2OC3=C(C(=O)CC(C)(C)C3)C2c2cccc(Oc3ccccc3)c2)cc1 (stereo not given)
Second: Nc1ccccc1NC(=O)c1ccc(-n2nc(-c3ccccc3)c3ccccc32)cc1
The growth of the first is lower: 94.3% for the first, 94.5% for the second.

Compared with `Nc1cc(N)c(S(=O)(=O)O)cc1N=Nc1cc([N+](=O)[O-])ccc1O`, `O=C1Nc2c(ccc(Cl)c2Cl)/C1=C/c1ccc([N+](=O)[O-])cc1` is higher in growth: 102% for the first, 103% for the second.

First: CC(C)c1ccc(/C=N/N=C(N)N)cc1
Second: O=C1NC(=Nc2ccc(O)cc2)S/C1=C\c1cccc(Cl)c1
The growth of the first is lower: 35.3% for the first, 44.5% for the second.

Compared with `COc1ccc(Nc2ncc(Br)c(NCCCNC(=O)C3CCCC3)n2)cc1`, `O=C(CCN1C(=O)/C(=C/c2ccc(Cl)cc2)SC1=S)NCCCN1CCOCC1` is higher in growth: 54.5% for the first, 100% for the second.

Going from `c1ccc2c(c1)CN(CCCN1CCOCC1)C2` to `OC1CCCc2ccccc21` (stereo not given), the growth rises from 89.7% to 97.4%.

First: CC(C)CSc1nc(-c2ccc(F)cc2)c(C#N)c(N2CCCCC2)n1
Second: C=C1CCC2C3(C)COC(c4ccccc4)OC3CCC2(C)C1/C=C/C1=CCOC1=O (stereo not given)
The growth of the first is higher: 101% for the first, 29.5% for the second.

Going from `O=C1c2cccc3cccc(c23)C(=O)N1CC#Cc1ccc2c3c(cccc13)C(=O)N(CCO)C2=O` to `CCCC/C=N/NC(=S)NCc1ccccc1`, the growth falls from 94.2% to 93%.

Work on `C=C(C)[C@@H]1CC[C@]2(COC(=O)c3ccccc3C(=O)O)CC[C@]3(C)[C@H](CC[C@@H]4[C@@]5(C)CCCNC(C)(C)[C@@H]5CC[C@]43C)[C@@H]12` yielded a growth of 52%.

Compound `O=c1cc(-c2ccccc2)oc2cc(OCc3cn(Cc4ccc(F)cc4)nn3)cc(O)c12` has a growth of 53.9% [100 µM].
